Assay results: PubChem BioAssay AID876 (University of Pittsburgh Molecular Library Screening Center, 2007)
The other results are listed elsewhere or left out. Unmarked numbers belong to inactive results. No rule for the calls is given here.

Experiment: H2O2 production by redox-active compounds – biochemical, artefact control for Plk1 PBD inhibitor project, dose response (AID 876)
Settings: redox cycling H2O2 generation, DTT, counter-screen

| SMILES | EC50 [µM] |
| --- | --- |
| CCOC(=O)c1cc2n(c1N)-c1ccccc1C2=O | > 50 |
| O=C(NCCc1ccccc1)/C(=C\c1ccc([N+](=O)[O-])cc1)NC(=O)c1ccccc1 | > 50 |
| CC1(C)CC(=O)C=C(NCc2ccncc2)C1 | > 50 |
| Oc1ccc2ccc3cccc[n+]3c2c1 | > 50 |
| COc1ccc(Nc2oc(-c3ccccc3Cl)nc2C#N)cc1 | > 50 |
